CtBP-E1A inh: qHTS Assay for Inhibitors of the CtBP/E1A Interaction. AlphaScreen GST-E1A/His-CtBP binding, 1536-well; active compounds read low. activity change, % (no concentration beside the values). actives 0.49% (n = 340,000); in the data active = activity change below about -65%; inconclusive = mostly about -30% to -63%; note: % is set by controls: 0 for no effect and ±100 for the full control effect
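GST-E1A and His-tagged CtBP (125 nM each as 5X stock) were preincubated with pin-transferred compound for 2 h at 37 °C in the dark, then glutathione donor and nickel acceptor beads were added for 1 h before AlphaScreen reading.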
TDP1 inh: qHTS Assay for Inhibitors of Tyrosyl-DNA Phosphodiesterase (TDP1) | recombinant TDP1, AlphaScreen DNA substrate cleavage | Potency, µM (doses to about 130 µM), without a hit: at the top dose activity change, negative = inhibition, hits mostly inhibitors | actives 0.28% (n = 350,000); note: potency is the fitted concentration of half-maximal effect; % is set by controls: 0 for no effect and ±100 for the full control effect; nearly all actives have a fitted effect of over 40% in size
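AlphaScreen read-out: signal falls as enzyme removes the 3' tyrosine-FITC from a 5'-biotinylated DNA oligo (15 nM, 5 min, RT). Enzyme was E. coli-made recombinant Tdp1 at 1 nM, exposed to compound for 15 min beforehand; beads 10 ug/ml, 10 min.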
HP1b chromo inh: HTS for Inhibitors of HP1-beta Chromodomain Interactions with Methylated Histone Tails; Chromobox protein homolog 1 (Homo sapiens), P83916; AlphaScreen HP1-beta / biotin-H3K9me3 peptide binding; Potency, µM (highest dose often 114 µM), for inactives: at the top dose activity change, negative = inhibition, hits mostly inhibitors; actives 0.56% (n = 390,000); note: potency is the fitted concentration of half-maximal effect; nearly all actives have a fitted effect of over 70% in size
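AlphaScreen: HP1-beta (50 nM) preformed 30 min with biotin-H3(1-18)K9me3 peptide (50 nM) in PBS pH 7.4, 0.01% Tween-20. Compound added for 30 min at RT, then streptavidin donor/nickel chelate acceptor beads (10 ug/mL) for 30 min.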
BAZ2B block: qHTS Assay for Inhibitors of BAZ2B; Bromodomain adjacent to zinc finger domain protein 2B (Homo sapiens), Q9UIF8; AlphaScreen BAZ2B-H3K14Ac peptide displacement; Potency, µM (series often up to 114 µM), for the others: at the highest dose activity change, negative = inhibition, hits mostly inhibitors; actives 4.4% (n = 360,000); note: potency is the fitted concentration of half-maximal effect; % is set by controls: 0 for no effect and ±100 for the full control effect; nearly all actives have a fitted effect of over 60% in size
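Inhibition is scored as reduced AlphaScreen emission. The BAZ2B/b-H3(5-23)K14Ac complex (50 nM each) in PBS pH 7.4, 0.01% Tween-20 meets compound (up to 110 uM) for 30 min at RT before bead addition.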
JMJD2A Tudor inh: qHTS Assay for Inhibitors of JMJD2A-Tudor Domain | Lysine-specific demethylase 4A (Homo sapiens), O75164 | Potency, µM (titrated, usually from 114 µM), without a hit: at the highest dose activity change, negative = inhibition, most hits filed as inhibitors | actives 4.4% (n = 390,000) | AlphaScreen JMJD2A-Tudor / H3K4me3 peptide binding; note: potency is the fitted concentration of half-maximal effect; % is set by controls: 0 for no effect and ±100 for the full control effect; nearly all actives have a fitted effect of over 50% in size
Six1-Eya2 inh: qHTS Assay for Inhibitors of the Six1/Eya2 Interaction. Homeobox protein SIX1 (Homo sapiens) + Protein phosphatase EYA2 (Homo sapiens), …. AlphaScreen GST-Six1/His-Eya2 binding, biochemical; active compounds read low. activity change, % (no concentration beside the values). actives 0.56% (n = 360,000). AID 651725, 2012; in the data active = activity change below about -65%; inconclusive = mostly about -30% to -63%; note: % is set by controls: 0 for no effect and ±100 for the full control effect
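GST-Six1 + His-Eya2 (5X stock: 250/500 nM); Tris pH 8.0, 300 mM NaCl, 0.05% BSA, 0.02% Tween 20; GSH donor/Ni acceptor beads; 1 h 37 °C dark; AlphaScreen readout.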
An asterisk follows results filed as active; [ ] = dose if it differs, or a comment. Rows were chosen to be rich in hits. Some 5.3% of all compounds tested hit in one or more screens of this group. Unless noted, calls come from the whole dose curve; as a rule, active = well fitted inhibition curve with a large enough effect; inconclusive = small, poorly fitted or top-dose-only effect; inactive = no such curve, though single readings can be large or run the other way.

How did COc1cccc(C2c3[nH]c4ccccc4c3CCN2C(=O)c2ccccc2F)c1OC (stereo not drawn) do in these assays?
TDP1 inh: 6%; HP1b chromo inh: -17%; BAZ2B block: inconclusive; JMJD2A Tudor inh: inconclusive; Six1-Eya2 inh: -12

What do the screens show for `CCCCC1(C)OC(=O)C(=Cc2ccc(N(C)C)cc2)C(=O)O1` (stereo not drawn)?
CtBP-E1A inh: -2; TDP1 inh: -2%; HP1b chromo inh: -1%; BAZ2B block: inconclusive; JMJD2A Tudor inh: -29%; Six1-Eya2 inh: 9

What do the screens show for `CN(C)S(=O)(=O)c1ccc2c(c1)N(CC(=O)N1CCN(c3ccc(F)cc3)CC1)CCS2`?
TDP1 inh: 7%; HP1b chromo inh: 13%[57 µM]; BAZ2B block: -21%; JMJD2A Tudor inh: -28%

How did O=C1NN(c2cccc(Br)c2)C(=O)/C1=C/c1ccc(-c2cc([N+](=O)[O-])ccc2O)o1 do in these assays?
HP1b chromo inh: inconclusive; BAZ2B block: 2.2µM*; JMJD2A Tudor inh: inconclusive; Six1-Eya2 inh: -7

How did COc1cccc(CN(C)C(=O)c2ccc(N3CCCC3)c([N+](=O)[O-])c2)c1 do in these assays?
CtBP-E1A inh: -17; TDP1 inh: 12%; HP1b chromo inh: -11%; BAZ2B block: inconclusive; JMJD2A Tudor inh: 45µM*; Six1-Eya2 inh: -17

How did C/C(=N\NC(=O)Cc1cccn1C)c1ccco1 do in these assays?
CtBP-E1A inh: inconclusive; TDP1 inh: 6%; HP1b chromo inh: 33%; BAZ2B block: -16%; JMJD2A Tudor inh: -14%; Six1-Eya2 inh: -1

Results for CCCC(=O)NCCc1c2n(c3ccc(OC)cc13)CCCc1ccccc1-2 ?
TDP1 inh: 15%[56.1 µM]

What do the screens show for `CCC(C)c1ccccc1OCCCCN1CCCC1` (stereo not drawn)?
CtBP-E1A inh: 2; TDP1 inh: 3%; HP1b chromo inh: -11%; BAZ2B block: inconclusive; JMJD2A Tudor inh: 3.2µM*; Six1-Eya2 inh: 3

What do the screens show for `CC(C)c1ccc(NC(=O)C(c2ccc3c(c2)OCO3)N2CCCCC2)cc1` (stereo not drawn)?
CtBP-E1A inh: -1; TDP1 inh: 3%; HP1b chromo inh: 35%; BAZ2B block: 2%; JMJD2A Tudor inh: -14%; Six1-Eya2 inh: -10

How did COc1cccc(C(=O)n2nc(-c3cccnc3)nc2NCc2ccc(F)cc2)c1 do in these assays?
TDP1 inh: 4%; HP1b chromo inh: 39%; BAZ2B block: 2%; JMJD2A Tudor inh: -14%

How did Cc1cc2nc(-c3ccc(SCc4ccc(C(=O)O)cc4)nc3)[nH]c2cc1C do in these assays?
CtBP-E1A inh: -24; TDP1 inh: 22µM*; HP1b chromo inh: 2%; BAZ2B block: 32µM*; JMJD2A Tudor inh: inconclusive; Six1-Eya2 inh: inconclusive

Results for CSc1ccc(CCNC(=O)c2ccc(-n3c(C)cc4c3CCC(C)C4)cc2)cc1 (stereo not drawn) ?
TDP1 inh: 7%; HP1b chromo inh: 34%; BAZ2B block: -31%; JMJD2A Tudor inh: -29%

What do the screens show for `NS(=O)(=O)c1ccc(CCNS(=O)(=O)c2cccc(C(=O)O)c2)cc1`?
CtBP-E1A inh: 8; TDP1 inh: 79µM*; HP1b chromo inh: 69%; BAZ2B block: 26%; JMJD2A Tudor inh: 0%[11.4 µM]; Six1-Eya2 inh: 6

How did O=C(NC1CC1)c1cc(=S)[nH]c2ccccc12 do in these assays?
CtBP-E1A inh: 5; TDP1 inh: 1%; HP1b chromo inh: 0%; JMJD2A Tudor inh: 18µM*; Six1-Eya2 inh: 6

What do the screens show for `Cc1cc(CC(=O)O)c2oc(-c3ccoc3)cc(=O)c2c1`?
HP1b chromo inh: -20%; JMJD2A Tudor inh: 89µM*; Six1-Eya2 inh: -5

How did COc1ccc(C2Nc3ccc(NC(C)=O)cc3C(=O)N2Cc2cccc(Cl)c2)cc1COc1ccc(NC(C)=O)cc1 (stereo not drawn) do in these assays?
TDP1 inh: -5%; HP1b chromo inh: 12%; JMJD2A Tudor inh: inconclusive

How did Cc1ccccc1OCC(=O)Nc1ccc(-c2nc3ccccc3o2)cc1 do in these assays?
TDP1 inh: -3%; HP1b chromo inh: 44%; BAZ2B block: 5%; JMJD2A Tudor inh: -1%

Results for Nc1c(Cl)cc(N=Nc2ccccc2)cc1Cl ?
CtBP-E1A inh: inconclusive; HP1b chromo inh: inconclusive; JMJD2A Tudor inh: 14µM*; Six1-Eya2 inh: inconclusive

Results for CC1=C(C(=O)NCc2ccccc2C)C2(CCCCCC2)OC1=O ?
TDP1 inh: 9%; HP1b chromo inh: -22%; BAZ2B block: 4%; JMJD2A Tudor inh: -36%

Results for Nc1nc2ccccc2n1CCOc1ccc(Br)cc1 ?
TDP1 inh: 2%; HP1b chromo inh: 31%; BAZ2B block: inconclusive; JMJD2A Tudor inh: -11%; Six1-Eya2 inh: -3

Results for COc1cc(/C=N/N2CCN(C3c4ccccc4-c4ccccc43)CC2)cc(OC)c1O ?
CtBP-E1A inh: -15; TDP1 inh: 7%; HP1b chromo inh: -11%; BAZ2B block: 11µM*; JMJD2A Tudor inh: inconclusive; Six1-Eya2 inh: -22

Results for O=C(O)c1ccc(NC(=S)NC(=O)c2ccc(-c3ccc(Br)cc3)o2)cc1 ?
CtBP-E1A inh: -10; TDP1 inh: 14µM*; HP1b chromo inh: 56µM*; BAZ2B block: 40µM*; JMJD2A Tudor inh: 16µM*; Six1-Eya2 inh: 6

What do the screens show for `O=C(Nc1ccc(N=Nc2ccccc2)c(NC(=O)C2CCCO2)c1)C1CCCO1` (stereo not drawn)?
CtBP-E1A inh: 1; TDP1 inh: 8%; HP1b chromo inh: inconclusive; BAZ2B block: 28µM*; JMJD2A Tudor inh: 35µM*; Six1-Eya2 inh: inconclusive

How did CCCC(c1nnnn1Cc1cccs1)N1CCN(C)CC1 (stereo not drawn) do in these assays?
CtBP-E1A inh: -12; TDP1 inh: -3%; HP1b chromo inh: 25%; BAZ2B block: inconclusive; JMJD2A Tudor inh: -33%; Six1-Eya2 inh: 6

What do the screens show for `COc1cc(C(c2c(C)[nH][nH]c2=O)c2c(C)[nH][nH]c2=O)cc([N+](=O)[O-])c1O`?
CtBP-E1A inh: -5; TDP1 inh: -1%; HP1b chromo inh: inconclusive; BAZ2B block: inconclusive; JMJD2A Tudor inh: 45µM*; Six1-Eya2 inh: 2

Results for COc1ccc(-n2c3c(cc(-c4nc(-c5ccc(Cl)cc5)cs4)c2=O)C(=O)CC(C)(C)C3)cc1 ?
TDP1 inh: -5%; HP1b chromo inh: 46%; BAZ2B block: inconclusive; JMJD2A Tudor inh: -14%

Results for O=C(CN1C=NS(=O)(=O)c2ccccc21)Nc1ccccc1F ?
TDP1 inh: 4%; HP1b chromo inh: 6%; BAZ2B block: 1%; JMJD2A Tudor inh: -27%

Screening data (PubChem)
